proKLK7 act: proKLK7 (human) activation, primary screen | P49862 | purified proKLK7, EDANS-DABCYL substrate fluorescence; 100% is mature enzyme control, 0% vehicle | activation, % at 7 µM | actives 0.9% (n = 370,000) | AID 652039;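 active = activation above the mean of all tested compounds plus 3 SD, computed per campaign excluding outliers beyond control limits, cut at about 13% in these data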
ADAM10 inh: ADAM10 inhibition, QFRET primary screen; O14672; recombinant ADAM10, EDANS/DABCYL FRET peptide cleavage, 3 h; inhibition, % at 7 µM; actives 0.62% (n = 370,000);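 active = inhibition above a per-campaign cutoff equal to the mean of compounds falling between control-based bounds plus 3 SD, cut at about 20% in these data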
FGF22 binding: binders of recombinant human FGF22 by thermal shift; SYPRO orange fluorescence; percent of sucrose octasulfate shift, DMSO zero; actives 1.5% (n = 340,000); activity (Tm shift, normalised), % at 9.99 µM; Q9HCT0;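 active = mean Tm shift, scaled 0 neutral to 100 positive control, at about 1.3% or above, every replicate too, limit read from the data; inconclusive = no clear call, values can overlap the other calls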
ADAM17 inh: inhibitors of human ADAM17. recombinant ADAM17, EDANS/DABCYL FRET peptide cleavage. inhibition, % at 6.95 µM. actives 0.83% (n = 370,000). AID 720648;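 active = inhibition above the mean of compounds lying between control limits plus 3 SD, set per campaign, cut at about 8.5% in these data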
Target sequence (P78536 215-824 limits assumed): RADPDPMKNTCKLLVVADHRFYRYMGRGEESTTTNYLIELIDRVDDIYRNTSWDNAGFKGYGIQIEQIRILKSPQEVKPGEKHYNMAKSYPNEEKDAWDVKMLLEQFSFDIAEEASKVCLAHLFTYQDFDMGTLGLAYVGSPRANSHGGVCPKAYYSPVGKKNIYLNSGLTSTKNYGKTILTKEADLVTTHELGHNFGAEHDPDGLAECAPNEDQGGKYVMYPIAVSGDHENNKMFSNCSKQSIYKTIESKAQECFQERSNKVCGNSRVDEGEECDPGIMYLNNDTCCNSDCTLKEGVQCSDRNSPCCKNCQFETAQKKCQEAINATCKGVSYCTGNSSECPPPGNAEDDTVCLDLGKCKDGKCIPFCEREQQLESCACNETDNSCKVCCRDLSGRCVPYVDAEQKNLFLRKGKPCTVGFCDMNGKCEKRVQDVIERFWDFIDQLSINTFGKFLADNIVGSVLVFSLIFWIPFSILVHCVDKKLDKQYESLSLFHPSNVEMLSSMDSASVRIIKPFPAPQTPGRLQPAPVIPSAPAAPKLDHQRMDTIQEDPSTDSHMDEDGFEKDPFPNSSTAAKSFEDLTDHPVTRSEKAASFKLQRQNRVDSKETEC
rRNA inh HTS: inhibitors of bacterial rRNA selective over humanized ribosomes | E. coli WT GFP vs humanized-ribosome RFP mutants, fluorescence, 24 h; hits give low values; DMSO median 0, no signal -100 | GFP signal change (wild-type ribosome), % (no concentration beside the values) | actives 1.6% (n = 350,000);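 active = significant combined selectivity score with lowered wild-type GFP, culture density cut under 30%, mutant RFP and density less affected; inactive = any of these conditions unmet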
HepG2 cytotox: cytotoxic compounds in HepG2 cells | shares compounds with rRNA inh HTS | HepG2 viability, ATP luminescence, 72 h | activity change, negative = cytotoxicity, unspecified at 26 µM | 30 tested, under 10 active | AID 743480;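 active = compounds whose fitted half-maximal signal-loss concentration is at most twice their highest valid dose; inconclusive = flat curve with 30 to 70% signal loss, or poor fit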
AID977621: growth inhibition of wild-type GFP E. coli, dose response, H69 mutant RFP, cherry-pick; E. coli wild-type GFP strain growth, fluorescence, 24 h; AID 977621; activity change, negative = inhibition at 50 µM; 1,900 tested, under 10 active; shares compounds with rRNA inh HTS;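 active = Wild-type ribosome reporter drop at least double the humanized mutant ribosome reporter drop, growth loss under a set limit; inconclusive = no clear call, values can overlap the other calls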;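 note: wild-type GFP and H69 mutant RFP strains grown together 50/50 in each well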
AID977628: growth of wild-type and h24-humanized E. coli strains – h24 mutant RFP vs wild-type GFP, cherry-pick, dose response; E. coli WT GFP strain growth, fluorescence, 24 h; shares compounds with rRNA inh HTS; AID 977628; 1,900 tested, under 10 active; activity change, negative = inhibition at 50 µM;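 active = compound lowering the normal-ribosome reporter at least twice as much as the humanized-ribosome reporter, growth loss under a set limit; inconclusive = no clear call, values can overlap the other calls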;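 note: wild-type GFP and h24 humanized RFP strains co-cultured 1 to 1 per well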
Numbers stand for hits; i = inactive; ? = inconclusive; nt = no result given. Sampled rows, rich in hits. Any-hit rate of the full collection: about 3.8%.

SMILES	proKLK7 act	ADAM10 inh	FGF22 binding	ADAM17 inh	rRNA inh HTS	AID977621	AID977628	others
Cc1noc(C)c1NC(=O)Nc1ccc2c(c1)C(=O)N([C@@H](C)CO)C[C@@H](C)[C@@H](CN(C)C(=O)Nc1ccc3c(c1)OCO3)OCCCC[C@@H](C)O2	nt	nt	i	nt	i	i	?
COc1ccc(Nc2oc(-c3ccco3)nc2S(=O)(=O)c2ccc(F)cc2)cc1	i	i	i	i	-28.7	nt	nt	HepG2 cytotox=i
CCCC#Cc1ccc([C@H]2[C@H](CO)N3CCCCN(Cc4cccnc4)C[C@@H]23)cc1	nt	nt	i	nt	i	nt	nt
Cc1noc(C)c1NC(=O)Nc1ccc2c(c1)C(=O)N([C@@H](C)CO)C[C@@H](C)[C@H](CN(C)C(=O)Nc1ccc3c(c1)OCO3)OCCCC[C@H](C)O2	nt	nt	i	nt	i	i	?
CCN(CC)S(=O)(=O)c1ccc(N2CCCC2)c(NC(=O)c2ccccc2OC)c1	i	i	i	i	-20.6	i	i
CSc1ccc(CN(C)CC(=O)NC(C)c2ccccc2)cc1 (centres undefined)	i	i	i	i	-31.0	i	nt
COC(=O)[C@H]1[C@H](CO)[C@H]2Cn3c(ccc(-c4ccc(F)cc4)c3=O)[C@H]2N1C(=O)C1CCC1	nt	nt	i	nt	i	nt	nt
CCOC(=O)c1sc(Nc2cccc(Cl)c2)nc1C	i	i	i	i	-22.9	i	i
CC(C)(C)OC(=O)CNC(=O)c1nc[nH]c1C(=O)NCc1ccccc1	i	i	i	i	i	nt	nt
COc1cccc(NC(=O)N[C@@H]2C=C[C@H](CC(=O)N3CCN(C)CC3)O[C@H]2CO)c1	nt	nt	i	nt	i	nt	nt
Cc1ccc(CCN2C(=O)c3ccccc3C2C(=O)NCc2cccnc2)cc1 (centres undefined)	i	i	i	i	-37.6	i	?
Cc1nc(Nc2ccccc2)sc1C(=O)Nc1ccccc1	i	i	i	i	-22.4	?	?
O=C(NCC[C@H]1CC[C@H](NC(=O)C2CC2)[C@H](CO)O1)c1ccc(F)cc1	nt	nt	i	nt	i	nt	nt
COc1cc(OC)cc(C(=O)Nc2ccc(S(=O)(=O)Nc3cnc4ccccc4n3)cc2)c1	i	i	i	i	-43.6	i	nt
Cc1ccccc1OCc1nc2ccccc2n1C	i	i	i	i	-27.2	nt	i
O=C(Cc1ccc(Br)cc1)Nc1cccc(-c2cn3c(n2)SCC3)c1	i	i	i	i	-21.4	i	i
C[C@H](CO)N1C[C@H](C)[C@@H](CN(C)Cc2cccnc2)Oc2cc(Br)ccc2S1(=O)=O	nt	nt	i	nt	i	nt	nt
COc1ccccc1CNC(=O)C[C@H]1C[C@H]2c3cc(NC(=O)Cc4ccncc4)ccc3O[C@H]2[C@H](CO)O1	nt	nt	i	nt	i	nt	nt
COc1ccc(C2C3=C(CC(C)(C)CC3=O)Oc3ncn(CCO)c(=N)c32)cc1OC (centres undefined)	i	i	nt	i	nt	nt	nt
O=C(O)CSc1nnc(-c2ccc(Cl)cc2Cl)n1-c1ccc(Br)cc1	i	i	i	i	-29.9	i	nt
CC(=O)N(C)C[C@H]1Oc2cc(/C=C/c3ccccc3)ccc2S(=O)(=O)N([C@@H](C)CO)C[C@@H]1C	nt	nt	i	nt	i	nt	nt
O=[N+]([O-])c1ccc(Cl)cc1NCc1cccnc1	i	i	i	i	-21.1	i	?
O=C(COC(=O)c1cccc(S(=O)(=O)N2CCCCC2)c1)NCc1cccc(Cl)c1	i	i	i	i	-15.1	nt	i
CCOC(=O)c1c(C)[nH]c(C(=O)COC(=O)/C=C/c2ccc(OC(F)F)cc2)c1C	i	i	nt	i	nt	nt	nt
COc1ccc(S(=O)(=O)N2CC3(CN(Cc4ccncc4)[C@@H](CO)c4[nH]c5cc(OC)ccc5c43)C2)cc1	nt	nt	nt	nt	i	nt	nt
SMILES	proKLK7 act	ADAM10 inh	FGF22 binding	ADAM17 inh	rRNA inh HTS	AID977621	AID977628	others
CCCC(=O)N1CC2(C1)CN(Cc1nccs1)[C@@H](CO)c1[nH]c3cc(OC)ccc3c12	nt	nt	nt	nt	i	nt	nt
CCC(=O)N(C)C[C@@H]1Oc2cc(C#CCC3CCCC3)ccc2S(=O)(=O)N([C@@H](C)CO)C[C@@H]1C	nt	nt	i	nt	i	nt	nt
O=C(N[C@H]1CC[C@@H](CCn2cc(C3(O)CCCC3)nn2)O[C@@H]1CO)C1CCCCC1	nt	nt	i	nt	i	nt	nt
C=CCOC(=O)[C@H]1[C@@H]2C(=O)O[C@@H](c3ccccc3)[C@@H](c3ccccc3)N2[C@@H](c2ccc(OCCOC(=O)[C@H]3C[C@H]4C(=O)N[C@@H](Cc5ccccc5)C(=O)N4[C@H]3c3ccc(O)cc3)cc2)[C@]12C(=O)Nc1ccc(I)cc12	nt	nt	i	nt	nt	nt	nt
O=C(CC(=O)Nc1ccc(Cl)cc1Cl)Nc1ccc(Cl)cc1Cl	i	i	i	i	i	nt	nt
O=C(NC1CCCCC1)c1cc2ccccc2cc1O	i	i	i	i	i	nt	nt
CCc1cc2c(nc1CC)CCCN2Cc1ccc(Br)cc1	i	i	i	i	-25.6	i	nt
Cc1ccc(S(=O)(=O)N[C@@H]2CC[C@@H](CCNC(=O)c3ccccc3F)O[C@@H]2CO)cc1	nt	nt	i	nt	i	nt	nt
CC(C)(C)C1CCC(OC(=O)C[N+]2(C)CCCCC2)CC1 (centres undefined)	i	i	i	i	-17.4	i	i
Cc1ccccc1C(=O)Nc1cccc(-c2cn3ccccc3n2)c1	i	i	nt	i	i	nt	nt
O=C(CCN1CCN(c2ccccc2)CC1)Nc1ccccc1F	i	i	nt	i	nt	nt	nt
O=C1CN(C(=O)c2ccc(Cl)c([N+](=O)[O-])c2)c2ccccc2N1	i	i	i	i	i	nt	nt
CCSc1nc(N)nc2c1ncn2C1OC(CO)C(O)C1O (centres undefined)	i	i	i	i	i	nt	nt
O=C(Nc1cccc(Cl)c1)Nc1ccc2nccnc2c1	i	i	i	i	i	nt	nt
COc1ccc(C(=O)Nc2cccc(NC(=O)c3cccs3)c2)cc1	i	i	i	i	i	nt	nt
C[C@@H]1CN([C@H](C)CO)C(=O)CCCn2nncc2CO[C@@H]1CN(C)C(=O)Nc1ccc(C(F)(F)F)cc1	nt	nt	i	nt	-17.7	i	?
C/C=C/C(=O)Nc1cccc(C(F)(F)F)c1	i	i	i	i	i	nt	nt
Cc1ccc(-c2cc[n+](Cc3ccccc3)cc2)cc1	i	i	i	i	-32.0	i	?
